A selection: hits, their analogues and other compounds. The true share with any hit is near 2.7%.
HIF-2a inh: blocks HIF-2a reporter activity | 786-0 RCC cells HIF-2a reporter, luciferase luminescence, overnight | inhibition, % at 18.8 µM | 360,000 compounds, 0.72% hits;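 active means inhibition of the luminescence signal of 40% or more relative to plate controls, in a single-dose primary screen at 18.75 µM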
Peg3 promoter: Peg3 promoter activity inhibition; 360,000 compounds, 1.7% hits; inhibition, % at 20 µM; HeLa PEG-Prom luciferase reporter, luminescence, overnight;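 active means inhibition of at least 50% at 20 µM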
KKLEB cytotox: counter-screen for CF NF-kB inhibitors: cytotoxicity; KKLEB CF airway cells viability, ATPlite luminescence, overnight; active compounds read low; cells stimulated with P. aeruginosa culture filtrate; activity change (cytotoxicity), % at 5 µM; 360,000 compounds, 0.36% hits; AID 602141;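 active means corrected activity change at or below -50% at 5 µM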
Shn3 inh set2: reduces Shn3 3'UTR luciferase signal in osteoblasts; inhibition, % at 12.5 µM; Clone20 osteoblast Shn3 3'UTR firefly luciferase, 24 h; 360,000 compounds, 0.52% hits;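 active means mean inhibition of at least 75% with every replicate also reaching 75%; inconclusive means mean inhibition at least 75% but some replicate below; inactive means mean inhibition below 75%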
MITF TRPM1 inh: reduces MITF-dependent TRPM1 promoter luciferase signal; SK-MEL-5 TRPM1 promoter luciferase, 24 h; 330,000 compounds, 0.83% hits; AID 488899; inhibition, % at 12.5 µM;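 active means mean inhibition across replicates of 60% or more, whatever share of single replicates reaches that level; inconclusive means some that reach 60%, reason not given; inactive means mean inhibition across replicates below 60%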
CF NFkB block: inhibitors of cystic fibrosis induced NF-kB; KKLEB NF-kB-GFP reporter, PAF-induced, GFP fluorescence overnight; inhibition, % at 5 µM; 360,000 compounds, 0.86% hits; AID 588850;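 active means at least 50% inhibition at 5 µM, scaled per plate between neutral and stimulator controls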;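 further: PAF is a Pseudomonas aeruginosa culture filtrate used as stimulus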
Numbers stand for hits; - = inactive; ? = inconclusive; . = not tested or not shown.

SMILES	HIF-2a inh	Peg3 promoter	KKLEB cytotox	Shn3 inh set2	MITF TRPM1 inh	CF NFkB block
Cc1ccc(N=C2NC(=O)/C(=C/c3cn(C)c4ccccc34)S2)cc1C	-	-	-	-	-	53
COC(=O)[C@]1(C)N[C@H](CN(C)S(=O)(=O)c2ccc(F)cc2)[C@@H]2C(=O)N(C)C(=O)[C@@H]21	-	-	-	-	-	-
CCC/C=C/c1ccc(CN2C(C)C(=O)N(Cc3cn(CCC4OCCO4)nn3)CCS2(=O)=O)cc1 (stereo unspecified)	-	-	-	-	.	-
Cc1cc2c(c(=O)n1Cc1cccnc1)C(c1cccs1)C(C#N)=C(N)O2 (stereo unspecified)	-	-	-	-	-	-
Cc1c(C)c2ccc(OCC(=O)NCCc3c[nH]c4ccccc34)cc2oc1=O	-	-	-	-	.	-
O=c1[nH]c(/C(Cl)=C/c2cc(Cl)ccc2O)nc2cc(Cl)ccc12	-	-	-53.1	-	-	-
CC[C@@H](NC(=O)[C@@H](Cc1ccccc1)NC(=O)CC[C@H]1O[C@@H](n2ccc(=O)[nH]c2=O)[C@H](O)[C@@H]1O)c1ccccc1	-	-	-	-	.	-
COc1ccc(-n2ncc3c(N4CCCCC4)ncnc32)cc1	81	81	-82	-	84	-
COc1ccc(NC(=O)/C(Cl)=C(/Cl)S(=O)Cc2ccccc2)cn1 (stereo unspecified)	94	105	-95	97	104	88
COc1ccc(/C=N\NC(=O)c2cc(O)c(O)c(O)c2)cc1COc1ccc(C(=O)OCC(C)C)cc1	-	-	-	-	-	-
CCc1ccc2c(c1)C1(NN=C(c3ccc(C)cc3)S1)C(=O)N2 (stereo unspecified)	89	-	-	-	-	-
CCCc1c(-c2ccc(F)cc2F)ncn1Cc1cccc(-c2ccccc2)c1	-	.	.	.	.	.
Cc1cc(C2CCCCC2)n(O)c(=O)c1	-	51	-	-	78	-
O=C1NC[C@H](CCCCN2CCN(CCc3ccc(O)cc3)C(=O)C2=O)N(CCc2ccc(O)cc2)C1=O	-	.	.	.	.	.
COc1cc(NC(=O)c2cc(-c3ccccc3)nc3c2cnn3C(C)C)cc(OC)c1OC	-	-	-	-	-	-
COCCCN1C(=O)C(CC(=O)NC(c2ccccc2)c2ccccc2)CC(C(=O)N2CCCCCC2)=C1C (stereo unspecified)	-	.	.	.	.	.
CCC(C)Sc1cccc(-c2nc3ccccn3c2NCc2ccccc2)c1 (stereo unspecified)	-	73	-	-	-	-
COc1ccc(C(CCNCc2ccc(N(C)C)cc2)c2ccccc2OC)cc1 (stereo unspecified)	-	60	-	-	-	-
COc1cc2nc(N3CCNCC3)nc(N)c2cc1OC	-	74	-	-	-	-
O=C(OCC12CC3CC(CC(C3)C1)C2)c1ccc(NCc2cc(O)ccc2O)cc1	81.0	-	-	98.3	-	58.5
CNS(=O)(=O)c1cccc(C(=O)OCc2cc(C(C)=O)ccc2OC)c1	-	-	-	82	-	-
C/C=C(\C)C(=O)OC1[C@H](OC(C)=O)C2(CO)C(CC1(C)C)C1=CCC3C4(C)CCC(O[C@@H]5O[C@H](C(=O)O)[C@@H](O[C@@H]6O[C@H](CO)[C@@H](O)[C@H](O)[C@H]6O)[C@H](O)[C@H]5O[C@H]5O[C@H](CO)[C@@H](O)[C@H](O)[C@H]5O)[C@](C)(CO)C4CCC3(C)[C@]1(C)C[C@H]2O (stereo partly specified)	93	105	-89	-	98	91
CCc1nc2ccc(C(=O)NCc3cccs3)cn2c1N(CC)Cc1cccc(Br)c1	-	57	-	-	.	-
CNC(=S)N1CCC(C(=O)c2ccc(Cl)cc2)CC1	-	-	-	-	.	-
CC(C)(C)OC(=O)NCCCCCNC(=O)c1nc[nH]c1C(=O)NCc1ccc(CNC(=O)OC(C)(C)C)cc1	-	80	-	89	-	-
SMILES	HIF-2a inh	Peg3 promoter	KKLEB cytotox	Shn3 inh set2	MITF TRPM1 inh	CF NFkB block
CC(C)(C)OC(=O)CNC(=O)c1[nH]cnc1C(=O)Nc1ccc(CNC(=O)OC(C)(C)C)cc1	-	66	-	-	-	-
COc1ccc(NS(=O)(=O)c2cccc(C(=O)N3CCC3)c2)cc1	-	-	-	-	-	-
O=C(NC1CCCCC1)C(c1ccc(F)cc1)N(Cc1cccs1)C(=O)CN1C(=O)c2ccccc2S1(=O)=O (stereo unspecified)	-	-	-75	-	-	59
O=C(COC(=O)c1c2c(nc3ccccc13)CCCC2)Nc1ccc2c(c1)OCO2	-	-	-	-	-	-
O=C(Nc1nccs1)c1csc([C@H]2C[C@H](O)[C@@H](CO)O2)n1	-	-	-	-	.	-
COc1ccc(C(C)=O)cc1COC(=O)c1ccc(S(=O)(=O)N(C)C)cc1	-	-	-	-	-	-
Cc1cccc(NC(=O)c2nc[nH]c2C(=O)N2CCN(C(=O)OC(C)(C)C)CC2)c1	-	-	-	-	-	-
CN(C)CCCNc1cc(-c2ccccc2)nc2cc(-c3cccc(F)c3)nn12	-	101	-	-	63	-
COc1ccccc1NC(=S)N(CCCN(C)C)Cc1cc2cc3c(cc2[nH]c1=O)OCO3	-	-	-	-	-	-
CC(C)c1nnc(NC(=O)CCc2ccccc2)s1	-	-	-	-	-	-
CNc1ccc(/C=C/C(=O)c2cccc3ccccc23)cc1[N+](=O)[O-]	-	67	-	-	-	-
CCOC(=O)c1c(N2C(=O)C=CC2=O)sc(C)c1C	47	105	-	-	61	-
Cc1ccc(NC(=O)c2ccc(NCCc3ccccc3)c([N+](=O)[O-])c2)cc1F	-	-	-50	-	-	-
CCOC(=O)C1C(C(=O)OCC)C2C(=O)C3C(C(=O)OCC)C(C(=O)OCC)C3C(=O)C12 (stereo unspecified)	-	-	-	-	.	-
COc1cccc(CNc2nc3cc(-c4ccccc4CO)sc3c(=O)n2C)c1	-	-	-	-	.	-
O=C1OCC2=C1C(c1ccc(F)cc1)c1cc3c(cc1N2)OCO3 (stereo unspecified)	-	-	-	-	-	59
COc1ccc(S(=O)(=O)Nc2cc(SCC(=O)O)c(O)c3ccccc23)cc1	-	-	-	-	68	78
COc1cc(NS(=O)(=O)c2ccc(N/C=C(\C#N)c3nc4cc(Cl)ccc4o3)cc2)nc(OC)n1	-	-	-	-	77	-
COc1cc(OC)c(C(=O)C=Cc2ccc(OC)c(OC)c2)c(OC)c1	-	-	-	-	-	-
CC(=O)NCCNc1nc2cc(-c3ccc4c(ccn4C)c3)sc2c(=O)n1C	-	-	-	-	.	-
CN(Cc1ccc(Cl)cc1)C(=O)c1[nH]c(C(F)(F)F)nc1-c1ccccc1	-	-	-	-	.	-
CC1(C)CC(NC(=O)c2ccc(Cl)c(S(=O)(=O)N(Cc3ccccc3)c3ccccc3)c2)CC(C)(C)N1	-	107	-	-	92	-
Cn1nc(C(C)(C)C)cc1NC(=O)C1(C)CCN1C(=O)Cc1ccc(-c2ccccc2)cc1 (stereo unspecified)	-	-	-	-	.	-
Cc1cccc(-c2noc(CN(C(=O)C(c3ccccc3)c3ccccc3)C(C)C)n2)c1	-	-	-	84	.	-
Oc1ccc(N=C/C=C/c2cccc(Br)c2)cc1-c1nc2ccccc2s1	-	67	-	-	-	-

Bioassay records from PubChem BioAssay.
